According to PubChem BioAssay AID1159580 (chemical genetic matrix, 2015):
Values joined by “and” are separate entries in the source; they are usually repeats but may differ in a detail not shown here. Identical values can stand only once. About 2,000 (36%) of roughly 5,500 compounds were called active. Roughly 18% stayed inconclusive and do not appear here. No stated cut-off is given here; in the data, active means normalized growth mostly below about 0.91 (no sharp cut-off); inconclusive means no clear call, values can overlap the other calls; inactive means mostly above about 0.92. The list shows a part of the results.

Assay: chemical genetic growth profiling, strain panel (AID 1159580);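 further: tested at 20 µM; growth read once vehicle control cultures reached saturation at 30 °C; 1 = growth at the plate median or of vehicle wells; lower values mean less growth of the strain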
Conditions: growth OD

Measured: normalized growth

OCCN1CCN(CCCN2c3ccccc3Sc3ccc(C(F)(F)F)cc32)CC1
inactive: S. cerevisiae deletion strains, locus YJR075W, strain HOC1, hits give low values 0.939 and 0.985 | S. cerevisiae deletion strains, locus YKL009W, strain mrt4, hits give low values 0.926 | S. cerevisiae deletion strains, locus YKL068W, hits give low values 0.987 | S. cerevisiae deletion strains, locus YKL085W, strain MDH1 (second series), hits give low values 0.981 | S. cerevisiae deletion strains, locus YKL085W, strain MDH1, hits give low values 0.981 | S. cerevisiae deletion strains, locus YKL160W, strain elf1, hits give low values 0.907 | S. cerevisiae deletion strains, locus YKL190W, strain CNB1, hits give low values 0.975 | S. cerevisiae deletion strains, locus YKR026C, strain gcn3, hits give low values 0.998 | S. cerevisiae deletion strains, locus YKR091W, strain srl3, hits give low values 0.976 | S. cerevisiae deletion strains, locus YLL001W, strain dnm1, hits give low values 0.983 | S. cerevisiae deletion strains, locus YLL026W, hits give low values 0.968 | S. cerevisiae deletion strains, locus YLL041C, strain sdh2, hits give low values 0.968 | S. cerevisiae deletion strains, locus YLR027C, strain aat2, hits give low values 0.951 | S. cerevisiae deletion strains, locus YLR058C, strain SHM2, hits give low values 0.976 | S. cerevisiae deletion strains, locus YLR102C, strain apc9, hits give low values 0.995 | S. cerevisiae deletion strains, locus YLR221C, strain rsa3, hits give low values 0.975 | S. cerevisiae deletion strains, locus YLR258W, strain gsy2, hits give low values 0.949 | S. cerevisiae deletion strains, locus YLR262C, strain YPT6 (second series), hits give low values 1.04 | S. cerevisiae deletion strains, locus YLR268W, strain sec22, hits give low values 0.901 | S. cerevisiae deletion strains, locus YLR320W, strain mms22, hits give low values 0.999 | S. cerevisiae deletion strains, locus YLR330W, strain CHS5, hits give low values 1.03 | S. cerevisiae deletion strains, locus YLR357W, strain rsc2, hits give low values 0.984 | S. cerevisiae deletion strains, locus YLR370C, strain arc18, hits give low values 0.952 | S. cerevisiae deletion strains, locus YLR371W, strain rom2, hits give low values 0.983 | S. cerevisiae deletion strains, locus YLR384C, strain iki3, hits give low values 0.981 | S. cerevisiae deletion strains, locus YML016C, strain PPZ1, hits give low values 0.994 | S. cerevisiae deletion strains, locus YML032C, strain rad52, hits give low values 0.926 | S. cerevisiae deletion strains, locus YML120C, strain ndi1, hits give low values 0.995 | S. cerevisiae deletion strains, locus YML124C, strain tub3, hits give low values 1 | S. cerevisiae deletion strains, locus YMR078C, strain ctf18, hits give low values 0.986 | S. cerevisiae deletion strains, locus YMR125W, strain sto1, hits give low values 0.957 | S. cerevisiae deletion strains, locus YMR129W, hits give low values 0.978 | S. cerevisiae deletion strains, locus YMR205C, strain PFK2, hits give low values 0.992 | S. cerevisiae deletion strains, locus YMR223W, strain ubp8, hits give low values 0.963 | S. cerevisiae deletion strains, locus YMR263W, strain SAP30, hits give low values 0.933 and 0.994 | S. cerevisiae deletion strains, locus YMR307W, strain GAS1, hits give low values 0.852 and 1.02 | S. cerevisiae deletion strains, locus YNL067W, strain RPL9B, hits give low values 0.921 | S. cerevisiae deletion strains, locus YNL071W, strain lat1, hits give low values 0.988 | S. cerevisiae deletion strains, locus YNL128W, strain TEP1, hits give low values 0.944 | S. cerevisiae deletion strains, locus YNL153C, strain GIM3, hits give low values 0.919 and 0.859 | S. cerevisiae deletion strains, locus YNL175C, strain NOP13, hits give low values 1.01 | S. cerevisiae deletion strains, locus YNL197C, strain WHI3, hits give low values 1.01 | S. cerevisiae deletion strains, locus YNL209W, strain ssb2, hits give low values 0.952 | S. cerevisiae deletion strains, locus YNL224C, strain SQS1, hits give low values 1.02 | S. cerevisiae deletion strains, locus YNL233W, strain BNI4, hits give low values 0.909 | S. cerevisiae deletion strains, locus YNL248C, strain rpa49, hits give low values 0.901 | S. cerevisiae deletion strains, locus YNL250W, strain rad50, hits give low values 0.989 | S. cerevisiae deletion strains, locus YNL271C, strain bni1, hits give low values 0.986 | S. cerevisiae deletion strains, locus YNL298W, strain CLA4, hits give low values 0.963 | S. cerevisiae deletion strains, locus YNL307C, strain MCK1, hits give low values 0.98 | S. cerevisiae deletion strains, locus YNL322C, strain KRE1 (second series), hits give low values 0.968 | S. cerevisiae deletion strains, locus YNL322C, strain KRE1, hits give low values 0.995 | S. cerevisiae deletion strains, locus YNR049C, strain mso1, hits give low values 0.984 | S. cerevisiae deletion strains, locus YNR052C, strain pop2, hits give low values 0.938 | S. cerevisiae deletion strains, locus YOL006C, strain TOP1, hits give low values 0.629 | S. cerevisiae deletion strains, locus YOL012C, strain htz1 1.6 | S. cerevisiae deletion strains, locus YOL147C, strain pex11, hits give low values 0.986 | S. cerevisiae deletion strains, locus YOR001W, strain rrp6, hits give low values 0.943 | S. cerevisiae deletion strains, locus YOR061W, strain CKA2, hits give low values 0.987 | S. cerevisiae deletion strains, locus YOR069W, strain VPS5, hits give low values 0.986 | S. cerevisiae deletion strains, locus YOR070C, strain gyp1, hits give low values 0.938 | S. cerevisiae deletion strains, locus YOR080W, strain dia2, hits give low values 0.989 | S. cerevisiae deletion strains, locus YOR083W, strain WHI5 (second series), hits give low values 0.886 | S. cerevisiae deletion strains, locus YOR136W, strain idh2, hits give low values 0.978 | S. cerevisiae deletion strains, locus YOR144C, strain elg1, hits give low values 0.999 | S. cerevisiae deletion strains, locus YOR184W, strain ser1, hits give low values 0.99 | S. cerevisiae deletion strains, locus YOR265W, strain rbl2, hits give low values 0.986 | S. cerevisiae deletion strains, locus YOR270C, strain vph1, hits give low values 0.788 | S. cerevisiae deletion strains, locus YOR290C, strain snf2, hits give low values 0.911 | S. cerevisiae deletion strains, locus YOR316C, strain cot1, hits give low values 0.991 | S. cerevisiae deletion strains, locus YPL055C, strain LGE1, hits give low values 0.902 and 0.943 | S. cerevisiae deletion strains, locus YPL078C, strain atp4, hits give low values 0.941 | S. cerevisiae deletion strains, locus YPL106C, strain sse1, hits give low values 0.988 | S. cerevisiae deletion strains, locus YPL240C, strain hsp82, hits give low values 0.984 | S. cerevisiae deletion strains, locus YPL241C, strain CIN2, hits give low values 0.997 | S. cerevisiae deletion strains, locus YPR119W, strain clb2, hits give low values 0.988 | S. cerevisiae deletion strains, locus YPR141C, strain kar3, hits give low values 0.985 | S. cerevisiae deletion strains, locus YPR167C, strain met16, hits give low values 0.984 | S. cerevisiae strains, strain wild type, hits give low values 0.949
active: S. cerevisiae deletion strains, locus YKR001C, strain vps1, hits give low values 0.864 | S. cerevisiae deletion strains, locus YLR039C, strain RIC1, hits give low values 1.48 [resistant] | S. cerevisiae deletion strains, locus YLR262C, strain YPT6, hits give low values 1.41 [resistant] | S. cerevisiae deletion strains, locus YLR342W, strain FKS1 (second series), hits give low values 0.723 | S. cerevisiae deletion strains, locus YLR342W, strain FKS1, hits give low values 0.807 | S. cerevisiae deletion strains, locus YLR418C, strain cdc73, hits give low values 0.76 | S. cerevisiae deletion strains, locus YMR058W, strain fet3, hits give low values 0.884 | S. cerevisiae deletion strains, locus YMR231W, strain pep5, hits give low values 0.0843 | S. cerevisiae deletion strains, locus YOR083W, strain WHI5, hits give low values 0.855 | S. cerevisiae deletion strains, locus YOR106W, strain vam3, hits give low values 0.644 | S. cerevisiae deletion strains, locus YPL051W, strain arl3, hits give low values 0.874 | S. cerevisiae deletion strains, locus YPR163C, strain tif3, hits give low values 0.89 | S. cerevisiae deletion strains, strain wtn01, hits give low values 0.887
